The values that follow come from PubChem BioAssay (NCATS).

“And” between values parts separate entries of the source, which are not always exact repeats. Equal values may be shown once. Inconclusive results are not listed. The source made the active and inactive calls. The call rests on the fitted dose curve; in most records, active means well fitted cell-killing curve with a large enough effect; inconclusive means small, poorly fitted or top-dose-only effect; inactive means flat fitted curve, though single readings scatter.
On the % scale 0 is the no-effect control and ±100 the full control effect.

The experiment in a line: Cellular viability qHTS for adrenocortical cancer (ACC) cell line SW-13 (AID 1963989). Further: nearly all actives have a fitted effect of over 65% in size.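 On activity (max response): cells grown in serum-free medium with ITS supplement.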 The following applies: SW-13 ACC cells viability, CellTiter-Glo, 48 h; activity (max response): active compounds read low. The text has this: PI: Naris Nilubol, MD Surgical Oncology Program, National Cancer Institute (NCI) National Institute of Health (NIH), Bethesda, Maryland Adrenocortical cancer (ACC) is a rare malignancy with poor survival outcomes and few treatment options. Currently, mitotane is the only FDA-approved therapy for ACC. Although adjuvant radiation therapy is rarely utilized, it has the potential to improve survival in select cases. Through a quantitative high-throughput drug screen (qHTS), we identified auranofin (AF), a thioredoxin reductase (TXNRD) inhibitor, as a promising candidate drug. This study aims to evaluate whether AF can enhance the efficacy of radiation therapy in the treatment of ACC. Two human ACC cell lines, SW-13 and NCI-H295R, were screened using the National Center for Advancing Translational Sciences (NCATS) Pharmaceutical Collection (NPC) and the Mechanism Interrogation PlatE (MIPE) library (~4,991 compounds). CellTiter-Glo (Cat # G7570, Promega, Madison, WI) was utilized to measure cell viability. Described herein are the results of the corresponding viability assay.
PROTOCOL TABLE (as described by Inglese J, Shamu CE and Guy RK. 2007) SEQUENCE No. (e.g., 1, 2, 3, etc.); […] (e.g., Cells, Incubation, Reagent, etc.); VALUE; DESCRIPTION. 1; Cells; 5 uL; white, solid-bottom, 1536-well tissue-culture treated plates. 2; Time; overnight culture at 37C with 5% CO2. 3; Compounds and control; 23 nL; Kalypsis pin tool (Wako USA) equipped with a 1536-well pin head to transfer to the assay plates. 4; Time; 48 hours; 37C with 5% CO2. 5; Reagent; 4 uL; CellTiter-Glo luminescent substrate mix. 6; Time; 20 min at room temperature. 7; Detection; Luminescence; ViewLux plate reader NOTES (numbers refer to Sequence numbers above) 1. SW13 cells were harvested from a T175 flask and resuspended in ITS-supplemented DMEM serum-free medium at a concentration of 300 000 cells/mL. Then 5 uL of resuspended cells were dispensed into each well of white, solid-bottom, 1536-well tissue-culture-treated plates using a multidrop combi dispenser. The plates were covered with stainless steel gasket lids. 2-3. The plates were cultured overnight at 37C with 5% CO2. Twenty-three nL of compounds (eight selected concentrations from the NPC / MIPE) or positive control (10 mM stock of bortezomib) in DMSO was transferred to each well of the assay plate using a pin tool (Kalypsys, San Diego, CA, USA). The final concentration of the compounds in the 5 uL assay volume ranged from 0.5 nM to 46 uM. 4-6. After 48 hours of incubation at 37C and 5% CO2, 4 uL of CellTilter-Glo luminescent substrate mix (Promega, Madison, WI, USA) was added to each well. Then the plates were incubated for 20 minutes at room temperature. 7. After incubation, luminescence was measured using a ViewLux plate reader (PerkinElmer, Waltham, MA, USA) with a clear filter was used to measure the number of metabolically competent cells. To determine compound activity in the qHTS assay, the titration-response data for each sample was plotted and modeled by a four-parameter logistic fit yielding IC50 and efficacy (maximal response) values. […] REFERENCES: Inglese J, Shamu CE and Guy RK, Reporting data from high throughput screening of small molecule libraries, Nature Chemical Biology, 2007, 3(8): 438-441. doi.org/10.1038/nchembio0807-438.
A general note: qHTS replaces the single test concentration by a dilution series.
As to `C[C@H]1[C@@H]2Cc3ccc(O)cc3[C@@]1(C)CCN2C`, the activity (max response) was -10.9% (inactive).
Regarding `c1ccc2c(CN3CCNCC3)cccc2c1`, the activity (max response) is 3.38% (inactive).
For the compound `O=c1[nH]oc2c1CCNC2`, the activity (max response) is 5.4% (inactive).
Same read-out and setting: under `CC(C(=O)c1ccccc1)N(C)C` (stereo not given) stands 8.81% (inactive).
Take `COP(=S)(OC)Oc1ccc(S(N)(=O)=O)cc1`: the activity (max response) is 5.57% (inactive).
As for `COP(=S)(OC)SCN1C(=O)c2ccccc2C1=O`, the activity (max response) is 6.58% (inactive).
Take `Nc1ccc(Cl)cc1`: the activity (max response) was 5.53% (inactive).
The same measure, in the same setting: under `CC(C)NCC(O)c1ccccc1Cl` (stereo not given) stands 5.55% (inactive); under `CC(C)(O)C(Cl)(Cl)Cl`, 9.4% (inactive); under `CC(C)=CCOc1c2occc2cc2ccc(=O)oc12`, -12.5% (inactive).
As to `CCCN(CCC)C(=O)Cc1c(-c2ccc(Cl)cc2)nc2ccc(Cl)cn12`, the activity (max response) was -9.21% (inactive).
On the same count and under the same terms, next, `O=[N+]([O-])O[C@H]1CO[C@H]2[C@@H]1OC[C@H]2O[N+](=O)[O-]`: 12.6% (inactive); `Cc1cc(O)ccc1Cl`: 10.8% (inactive); `OCCCBr`: 0.205% (inactive).
`CC(O)CN1CCN(CC(=O)[O-])CCN(CC(=O)[O-])CCN(CC(=O)[O-])CC1.[Gd+3]` (stereo not given): the activity (max response) was 0.662% (inactive).
Same read-out and setting: under `CC(C)(C)NCC(O)c1cc(Cl)c(N)c(Cl)c1` (stereo not given) stands 11.4% (inactive).
Regarding `CN[C@@H]1C[C@H]2O[C@@](C)([C@@H]1OC)n1c3ccccc3c3c4c(c5c6ccccc6n2c5c31)C(=O)NC4`, the Potency is 100 nM (active).
As for `O=c1[nH]c2cc(Cl)ccc2n1C1CCNCC1`, the activity (max response) was 8.8% (inactive).
Take `O=C(O)CCCOc1ccc(Cl)cc1Cl`: the activity (max response) was -0.391% (inactive).
The same measure, in the same setting: next, `CCCC[N+]1(C)[C@H]2CC(OC(=O)[C@H](CO)c3ccccc3)C[C@H]1[C@H]1O[C@H]12` (stereo not given in full): -1.99% (inactive).
With `C/C=C(/C)C(=O)O[C@H]1C(C)=C2[C@H]([C@@H]1OC(=O)CCCCCCC)[C@@](C)(OC(C)=O)C[C@H](OC(=O)CCC)[C@@]1(O)[C@H]2OC(=O)[C@@]1(C)O`, the Potency is 44.7 nM (active).
In the case of `O=[N+]([O-])c1ccc([As](=O)(O)O)cc1`, the activity (max response) is 4.1% (inactive).
Same read-out and setting: under `N#CC(O[C@@H]1O[C@H](CO[C@@H]2O[C@H](CO)[C@@H](O)[C@H](O)[C@H]2O)[C@@H](O)[C@H](O)[C@H]1O)c1ccccc1` (stereo not given in full) stands -16.1% (inactive); under `CCOC(=O)Nc1ccc(NCc2ccc(F)cc2)cc1N`, -1.78% (inactive).
Turning to `O=C(O)CCCCCCNC1c2ccccc2CCc2ccccc21`, the activity (max response) was 1.72% (inactive).
The same measure, in the same setting: next, `C[C@@H](N)[C@@H](O)c1ccccc1`: 3.81% (inactive).
Same read-out and setting: next, `CCN[C@@H](C)Cc1cccc(C(F)(F)F)c1`: -3.94% (inactive).
Take `O=C(Nc1ccncc1)C(=O)c1cn(Cc2ccc(Cl)cc2)c2ccccc12`: the Potency was 126 nM (active).
For the compound `CN1C(=O)[C@@H](NC(=O)[C@H](CCC(F)(F)F)[C@H](CCC(F)(F)F)C(N)=O)N=C(c2ccccc2)c2ccccc21`, the activity (max response) is -2.32% (inactive).
With `CN1C(=O)CCS(=O)(=O)C1c1ccc(Cl)cc1` (stereo not given), the activity (max response) is 1.09% (inactive) and -1.33% (inactive).
Still for that read-out and setting: under `Cn1c(COP(=O)(NCCBr)NCCBr)cnc1[N+](=O)[O-]` stands -13.5% (inactive).
Regarding `C[C@](O)(COc1ccc(C#N)cc1)C(=O)Nc1ccc(C#N)c(C(F)(F)F)c1`, the Potency is 22400 nM (active).
For the compound `C[C@]12CC[C@H]3[C@@H](CCC4=CC(=O)CC[C@@]43C)[C@@H]1CC[C@@H]2C(=O)O`, the activity (max response) was 11.4% (inactive).
Turning to `COc1cc([C@@H]2c3cc4c(cc3[C@@H](O)C3COC(=O)C32)OCO4)cc(OC)c1O` (stereo not given in full), the Potency was 316 nM (active).
Take `CN(C)CCc1ccc(O)cc1`: the activity (max response) is -2.47% (inactive).
Consider `CCC(=O)O[C@@H]1C=C2CCC3C(CCC4(C)C3CC[C@@H]4OC(=O)CC)C2CC1` (stereo not given in full), for which the activity (max response) is 1.7% (inactive).
Take `CC1=C(O)C(=O)C=C2C1=CC=C1[C@@]2(C)CC[C@@]2(C)[C@@H]3C[C@](C)(C(=O)O)CC[C@]3(C)CC[C@]12C`: the Potency is 4470 nM (active).
Turning to `COc1cc(CCN)cc(OC)c1OC`, the activity (max response) was -7.31% (inactive).
Same read-out and setting: under `CN(C)NC(=O)CCC(=O)O` stands -24.4% (inactive); under `CC(C)CC(N(C)C)C1(c2ccc(Cl)cc2)CCC1` (stereo not given), -12.4% (inactive).
